Among the data in PubChem BioAssay are inhibition values, retold here.

Unmarked numbers belong to inactive results. Calls of active or inactive are those of the source.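 The calls were made as follows, unless noted: active = inhibition above 50%; inactive = the rest.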

Sequence of L-lactate dehydrogenase (Plasmodium falciparum (isolate CDC / Honduras)) (Q27743 whole entry, looked up): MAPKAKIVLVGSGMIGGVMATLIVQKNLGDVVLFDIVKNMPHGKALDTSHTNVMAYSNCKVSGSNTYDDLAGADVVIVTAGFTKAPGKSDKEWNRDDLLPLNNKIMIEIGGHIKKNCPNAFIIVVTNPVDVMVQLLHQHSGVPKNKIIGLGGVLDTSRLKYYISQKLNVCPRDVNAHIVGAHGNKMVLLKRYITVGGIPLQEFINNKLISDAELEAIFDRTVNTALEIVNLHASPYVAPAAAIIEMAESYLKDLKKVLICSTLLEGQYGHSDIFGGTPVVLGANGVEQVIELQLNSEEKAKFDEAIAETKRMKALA

Tested on in one experiment: not listed separately
Put plainly: HepG2 cytotoxicity, primary screen, cytotoxicity control for P. falciparum antimalarial project, cell-based, ATP luminescence (AID 2303).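 Also: 0% = DMSO wells and 100% = digitonin-killed cells.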 The following applies: HepG2 viability, 24-48 h, at 10 µM, stronger effect = higher value.
In the case of `c1ccc(CCNCc2cccc(-c3ccc(CNc4ccc5ncccc5c4)cc3)c2)cc1`, the inhibition was 43%.
Turning to `CC(C)(C)Oc1ccc(C[C@@H]2NC3(C(=O)N(Cc4ccc(Cl)c(Cl)c4)c4ccccc43)C3C(=O)N(c4ccc(Br)cc4)C(=O)C32)cc1` (stereo not given in full), the inhibition is 1%.
Still for that read-out and setting: the figure for `CCOc1ccccc1CNc1nccc(NCCc2cn(C)c3ccccc23)n1` is 27%.
Regarding `COc1ccc(CNCc2ccsc2)cc1-c1ccc(OC)c(S(=O)(=O)NCCN2CCCC2)c1`, the inhibition is 18%.
Regarding `COC1CCC(C(=O)Nc2ccc(-c3cccc(-c4nc5c(C)cccc5[nH]4)c3)cc2)CC1` (stereo not given), the inhibition was 89% (active).
For `CC(C)c1ccc(-c2noc(SCC(=O)N3CCCCC3C)n2)cc1` (stereo not given), the inhibition was 21%.
For the compound `COc1cc(OC)c(NC(=O)Nc2ccnc3ccccc23)cc1Cl`, the inhibition is 19%.
Turning to `CCn1c2c(c(=N)c3ccccc31)CCC2`, the inhibition was 11%.
Regarding `CC(=O)Nc1ccc(S(=O)(=O)Nc2c(C)cc(Cc3cnc(N)nc3N)cc2C)cc1`, the inhibition was 6%.
With `O=C(CCn1c2ccccc2c2ccccc21)NN=Cc1ccco1`, the inhibition was 6%.
`COc1cc(CCN=C(N)/C=C/c2ccc(Cl)cc2)ccc1Cl`: the inhibition was 68% (active).
Regarding `CC(C)CC(NC(=O)c1cccc(OCCN2CCOCC2)c1)C(=O)NC(/C=N/NC(=O)c1ccccc1)CCc1ccccc1` (stereo not given), the inhibition was -5%.
In the case of `O=C(/C=C/c1c(Cl)cccc1Cl)NC1CCC(CN2CCC(c3c[nH]c4ccncc34)CC2)CC1` (stereo not given), the inhibition was 78% (active).
As for `CN1CCC(Oc2ccc(CN3CC[C@H](NC(=O)c4ccc(F)c(F)c4)C3)c3ccccc23)C1` (stereo not given in full), the inhibition is 20%.
On the same count and under the same terms, in the case of `O=C(/C=C/c1ccc2ccccc2c1)NCC1(c2ccc(-c3ccccc3)cc2)CCOCC1` it was 9%; in that of `CC1(C)N=C(N)N=C(N)N1OCc1cccs1`, 60% (active).
Consider `CC(C)c1cn2c3c(cc(C(=O)N[C@@H](Cc4ccccc4)[C@H](O)CNC4CCOCC4)cc13)N(C)S(=O)(=O)CC2`, for which the inhibition is 9%.
Consider `COc1ccc2nccc([C@@H](O)CN3CCC(NC(=O)/C=C/c4ccc5[nH]c(=O)ccc5c4)CC3)c2c1`, for which the inhibition is 2%.
Consider `Cc1ccc(C(=O)NC2CCN(CCNC(=O)Nc3cc(C)nc4ccccc34)CC2)cc1`, for which the inhibition is -12%.
With `CCOC(=O)c1ccc2nc(-c3ccc(C(=O)NC4CCN(Cc5ccccc5)CC4)s3)[nH]c2c1`, the inhibition is 32%.
As for `COc1ccc(C(=O)Nc2cc(Br)c3c(c2)CNCC3)cc1C(F)(F)F`, the inhibition was 13%.
For `C=CCn1c(Sc2ccc(C#N)c([N+](=O)[O-])c2)nnc1-c1ccc(OC)cc1`, the inhibition is -5%.
Turning to `CC(C)c1ccc2[nH]c(C(=O)NC3CCC(N4CCCc5ccc(C#N)cc5C4)CC3)cc2c1` (stereo not given), the inhibition is 48%.
In the case of `OC[C@H](Nc1nc(C(Oc2ccccc2)c2ccccc2)nc2[nH]ncc12)c1ccccc1` (stereo not given in full), the inhibition was 0%.
Consider `COc1ccccc1-n1c(-c2ccc3ccccc3c2)csc1=NC(=O)c1ccccc1`, for which the inhibition is -6%.
As to `CN(C)Cc1c(O)ccc2[nH]c(-c3ccc(OC(F)(F)F)cc3)nc12`, the inhibition was 24%.
The same measure, in the same setting: in the case of `COc1ccc(CN2CCC(N3CCc4cc(NC(=O)c5cc(C)on5)ccc43)C2)cc1Cl` (stereo not given) it was 15%.
Same read-out and setting: in the case of `CCN(CC)CCNc1ccc(Nc2ccnc3cc4ccccc4cc23)cc1` it was 36%.
Turning to `c1cncc(CCNCc2cccc(-c3ccc(-c4nc5ccccc5[nH]4)s3)c2)c1`, the inhibition was 8%.
Consider `CNC(=O)c1cc(Nc2nnc(-c3ccc(C)c(S(=O)(=O)NC4CCCCC4)c3)c3ccccc23)ccc1OC`, for which the inhibition is -10%.
As to `OC1CCCN(Cc2ccc(-c3ccc(-c4nc5ccc(F)cc5[nH]4)cc3)cc2)C1` (stereo not given), the inhibition was 55% (active).
Consider `Cc1cccc(CN2CCCN(Cc3ccc(C(=O)Nc4ccc(C)c(F)c4)cc3)CC2)c1`, for which the inhibition was 47%.
The same measure, in the same setting: the figure for `Cn1cncc1C(=O)Nc1cccc(-c2ccc(-c3nc4ccc(F)cc4[nH]3)cc2)c1` is -1%; for `CSc1ccccc1NC(=S)NC1CCN(CCCCCNC(=O)/C=C/c2ccc(Cl)c(Cl)c2)CC1` it is 19%.
Same read-out and setting: the figure for `NC(=O)C1Cc2ccccc2CN1CC(=O)Nc1ccccc1Sc1ccccc1` (stereo not given) is 5%.
Consider `Cc1nc(/N=C(\N)NC(=O)NC2CCCCC2)nc2ccccc12`, for which the inhibition is 21%.
For `Fc1ccc(-c2cncc(Nc3ccncc3)n2)cc1`, the inhibition is 8%.
Same read-out and setting: the figure for `Cc1ccc(Nc2nc(C)cc(NC3CCCC3)n2)cc1` is 33%; for `O=C(Nc1cccc(CN2CCCN(Cc3ccsc3)CC2)c1)c1cc2ccccc2s1` it is 25%; for `CCc1cccc(OCC2CCCN(c3ccc(C(=O)NC4CC4)cn3)C2)c1` (stereo not given) it is -1%.

Another experiment addresses L-lactate dehydrogenase (Plasmodium falciparum (isolate CDC / Honduras)) (UniProt Q27743). Put plainly: PfLDH activity inhibition – cell lysate, 3D7 strain, counter-screen for P. falciparum growth inhibition project (AID 2304; call rule not given here;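 also: 0% = vehicle and 100% = reference inhibitor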). The settings on record: P. falciparum 3D7 crude extract, LDH APAD/NBT absorbance; at 2 µM; stronger effect = higher value. (Counterscreens check selectivity or assay interference.)
Consider `c1ccc(CCNCc2cccc(-c3ccc(CNc4ccc5ncccc5c4)cc3)c2)cc1`, for which the inhibition is -2%.
Same read-out and setting: the figure for `CC(C)(C)Oc1ccc(C[C@@H]2NC3(C(=O)N(Cc4ccc(Cl)c(Cl)c4)c4ccccc43)C3C(=O)N(c4ccc(Br)cc4)C(=O)C32)cc1` (stereo not given in full) is 6%.
On the same count and under the same terms, in the case of `CCOc1ccccc1CNc1nccc(NCCc2cn(C)c3ccccc23)n1` it was -4%; in that of `COc1ccc(CNCc2ccsc2)cc1-c1ccc(OC)c(S(=O)(=O)NCCN2CCCC2)c1`, 0%; in that of `COC1CCC(C(=O)Nc2ccc(-c3cccc(-c4nc5c(C)cccc5[nH]4)c3)cc2)CC1` (stereo not given), 1%.
As to `CC(C)c1ccc(-c2noc(SCC(=O)N3CCCCC3C)n2)cc1` (stereo not given), the inhibition is 2%.
Turning to `COc1cc(OC)c(NC(=O)Nc2ccnc3ccccc23)cc1Cl`, the inhibition is -2%.
In the case of `CCn1c2c(c(=N)c3ccccc31)CCC2`, the inhibition is 8%.
On the same count and under the same terms, the figure for `CC(=O)Nc1ccc(S(=O)(=O)Nc2c(C)cc(Cc3cnc(N)nc3N)cc2C)cc1` is 5%; for `O=C(CCn1c2ccccc2c2ccccc21)NN=Cc1ccco1` it is -3%.
On the same count and under the same terms, in the case of `COc1cc(CCN=C(N)/C=C/c2ccc(Cl)cc2)ccc1Cl` it was 3%.
Same read-out and setting: in the case of `CC(C)CC(NC(=O)c1cccc(OCCN2CCOCC2)c1)C(=O)NC(/C=N/NC(=O)c1ccccc1)CCc1ccccc1` (stereo not given) it was -9%; in that of `O=C(/C=C/c1c(Cl)cccc1Cl)NC1CCC(CN2CCC(c3c[nH]c4ccncc34)CC2)CC1` (stereo not given), 2%; in that of `CN1CCC(Oc2ccc(CN3CC[C@H](NC(=O)c4ccc(F)c(F)c4)C3)c3ccccc23)C1` (stereo not given in full), 2%.
As for `O=C(/C=C/c1ccc2ccccc2c1)NCC1(c2ccc(-c3ccccc3)cc2)CCOCC1`, the inhibition was 0%.
On to `CC1(C)N=C(N)N=C(N)N1OCc1cccs1`, for which the inhibition was -4%.
As for `CC(C)c1cn2c3c(cc(C(=O)N[C@@H](Cc4ccccc4)[C@H](O)CNC4CCOCC4)cc13)N(C)S(=O)(=O)CC2`, the inhibition was -6%.
With `COc1ccc2nccc([C@@H](O)CN3CCC(NC(=O)/C=C/c4ccc5[nH]c(=O)ccc5c4)CC3)c2c1`, the inhibition was 5%.
Regarding `Cc1ccc(C(=O)NC2CCN(CCNC(=O)Nc3cc(C)nc4ccccc34)CC2)cc1`, the inhibition is -8%.
As for `CCOC(=O)c1ccc2nc(-c3ccc(C(=O)NC4CCN(Cc5ccccc5)CC4)s3)[nH]c2c1`, the inhibition was -2%.
Consider `COc1ccc(C(=O)Nc2cc(Br)c3c(c2)CNCC3)cc1C(F)(F)F`, for which the inhibition was 8%.
With `C=CCn1c(Sc2ccc(C#N)c([N+](=O)[O-])c2)nnc1-c1ccc(OC)cc1`, the inhibition is 0%.
Still for that read-out and setting: the figure for `CC(C)c1ccc2[nH]c(C(=O)NC3CCC(N4CCCc5ccc(C#N)cc5C4)CC3)cc2c1` (stereo not given) is -3%; for `OC[C@H](Nc1nc(C(Oc2ccccc2)c2ccccc2)nc2[nH]ncc12)c1ccccc1` (stereo not given in full) it is -4%.
For the compound `COc1ccccc1-n1c(-c2ccc3ccccc3c2)csc1=NC(=O)c1ccccc1`, the inhibition was -1%.
The same measure, in the same setting: the figure for `CN(C)Cc1c(O)ccc2[nH]c(-c3ccc(OC(F)(F)F)cc3)nc12` is -3%.
Take `COc1ccc(CN2CCC(N3CCc4cc(NC(=O)c5cc(C)on5)ccc43)C2)cc1Cl` (stereo not given): the inhibition is 2%.
As to `CCN(CC)CCNc1ccc(Nc2ccnc3cc4ccccc4cc23)cc1`, the inhibition is -8%.
Take `c1cncc(CCNCc2cccc(-c3ccc(-c4nc5ccccc5[nH]4)s3)c2)c1`: the inhibition is -1%.
In the case of `CNC(=O)c1cc(Nc2nnc(-c3ccc(C)c(S(=O)(=O)NC4CCCCC4)c3)c3ccccc23)ccc1OC`, the inhibition was 5%.
In the case of `OC1CCCN(Cc2ccc(-c3ccc(-c4nc5ccc(F)cc5[nH]4)cc3)cc2)C1` (stereo not given), the inhibition is 2%.
On the same count and under the same terms, in the case of `Cc1cccc(CN2CCCN(Cc3ccc(C(=O)Nc4ccc(C)c(F)c4)cc3)CC2)c1` it was -4%; in that of `Cn1cncc1C(=O)Nc1cccc(-c2ccc(-c3nc4ccc(F)cc4[nH]3)cc2)c1`, -2%; in that of `CSc1ccccc1NC(=S)NC1CCN(CCCCCNC(=O)/C=C/c2ccc(Cl)c(Cl)c2)CC1`, 4%.
For `NC(=O)C1Cc2ccccc2CN1CC(=O)Nc1ccccc1Sc1ccccc1` (stereo not given), the inhibition was 3%.
On the same count and under the same terms, in the case of `Cc1nc(/N=C(\N)NC(=O)NC2CCCCC2)nc2ccccc12` it was -2%; in that of `Fc1ccc(-c2cncc(Nc3ccncc3)n2)cc1`, -1%.
For `Cc1ccc(Nc2nc(C)cc(NC3CCCC3)n2)cc1`, the inhibition is 0%.
Same read-out and setting: the figure for `O=C(Nc1cccc(CN2CCCN(Cc3ccsc3)CC2)c1)c1cc2ccccc2s1` is 5%; for `CCc1cccc(OCC2CCCN(c3ccc(C(=O)NC4CC4)cn3)C2)c1` (stereo not given) it is 5%.

What is called inhibition is the relative decrease from the control value, in per cent.
